Screen size: about 47,000 compounds; about 2,500 (5.3%) were called active. This excerpt belongs to a sample that is enriched for actives. Values without a mark were called inactive. Rule as the data show it: active = inhibition above about 30%; inactive = the rest.
molecular target: Ubiquitin carboxyl-terminal hydrolase 30 (Homo sapiens) (UniProt Q70CQ3); assay: blocks human USP30 ubiquitin-rhodamine cleavage (AID 1645860); conditions: purified USP30, Ub-rhodamine cleavage fluorescence; at 25 µM; active compounds read high
Sequence (Q70CQ3 whole entry, looked up): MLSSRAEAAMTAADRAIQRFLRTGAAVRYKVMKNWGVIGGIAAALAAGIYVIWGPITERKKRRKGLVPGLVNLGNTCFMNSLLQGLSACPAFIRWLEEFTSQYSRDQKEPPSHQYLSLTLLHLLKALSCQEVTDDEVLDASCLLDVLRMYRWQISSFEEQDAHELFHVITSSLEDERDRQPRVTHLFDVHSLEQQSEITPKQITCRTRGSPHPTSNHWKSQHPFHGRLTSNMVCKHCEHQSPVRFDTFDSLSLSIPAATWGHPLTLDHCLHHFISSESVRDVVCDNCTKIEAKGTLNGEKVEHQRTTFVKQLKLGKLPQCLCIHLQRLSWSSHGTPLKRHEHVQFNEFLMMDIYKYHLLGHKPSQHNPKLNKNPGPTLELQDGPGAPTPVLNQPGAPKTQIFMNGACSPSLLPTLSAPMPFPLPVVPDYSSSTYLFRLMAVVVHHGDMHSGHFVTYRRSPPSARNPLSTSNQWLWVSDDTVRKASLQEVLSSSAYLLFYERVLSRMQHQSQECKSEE

For COc1ccc(CNC(=O)c2[nH]nc3c2CCc2ccccc2-3)cc1, the inhibition was 49.8% (active).
CC(C)NC(=O)CN1C(=O)CC(C)Sc2ccc(S(=O)(=O)N3CCCCC3)cc21 (stereo not drawn) was tested, and the inhibition was 86.3% (active).
Cc1ccc(CNC(=O)CC(c2ccccc2)c2ccccc2)cc1 was tested, and the inhibition was 34.5% (active).
CCc1nc(SCC(=O)Nc2cccc3ccccc23)c2oc3ccccc3c2n1 was tested, and the inhibition was 47.2% (active).
For Clc1ccc(C[n+]2cc(-c3ccc(Cl)cc3)n3c2CCC3)cc1, the inhibition was 34.1% (active).
O=C(c1cc2occc2c(Nc2ccc(F)cc2)n1)N1CCN(C(=O)c2ccco2)CC1 was tested, and the inhibition was 32.6% (active).
CC(C)c1ccc(NC(=O)C[n+]2cc(-c3ccc(F)cc3)n3c2CCC3)cc1 was tested, and the inhibition was 41.8% (active).
With O=c1ccc(-c2nc(-c3cnccn3)no2)cn1Cc1ccccc1C(F)(F)F the inhibition was 41.2% (active).
With Cc1nc(-c2ccc(C(=O)NCc3ccc4c(c3)OCO4)cc2)cs1 the inhibition was 46.2% (active).
In the case of Cc1cnc(NC(=O)Cn2cnc3c2c(=O)n(C)c(=O)n3C)s1, the inhibition is reported as 30.8% (active).
Cc1ccccc1-c1nc(-c2cccc(OCC(=O)N3CCOCC3)c2)no1 was tested, and the inhibition was 44.8% (active).
In the case of Cc1ccc(-c2noc(-c3cccc(OCC(=O)N(C)C)c3)n2)cc1, the inhibition is reported as 53.1% (active).

In order of falling inhibition:
1. Cc1noc(C)c1CC(=O)N1CCN(S(=O)(=O)c2ccc(C3CCCCC3)cc2)CC1  29.4%
2. O=C(CSc1ncnc2c1oc1ccccc12)NC1CCCC1  29.2%
3. Cc1c(Cl)cccc1NC(=O)C[n+]1cc(-c2ccc(Cl)cc2)n2c1CCC2  27.5%
4. O=C(C1CCCN(S(=O)(=O)c2ccc(Cl)cc2)C1)N1CCOCC1 (stereo not drawn)  25.3%
5. CCc1nc(SCC(=O)Nc2cc(Cl)ccc2Cl)c2oc3ccccc3c2n1  20%
6. Cc1ccc(CNC(=O)c2ccc(-c3cccnc3)nc2)cc1  18.3%
7. CC(C)(C)OC(=O)N1CCC2(CC1)NC(=O)C1(CCCCC1)N2  16.4%
8. CCc1nnc(-c2csc(S(=O)(=O)NC3CCCCCC3)c2)o1  16.4%
9. COc1cc(Cl)ccc1-c1nc(-c2cccc(C(=O)N3CCCC3)c2)no1  16.1%
10. O=C(CCN1C(=O)c2cccnc2Sc2ccccc21)Nc1cc(F)ccc1F  14.9%
11. Cn1c(=O)c2c(ncn2CC(=O)OCc2cccc([N+](=O)[O-])c2)n(C)c1=O  13.8%
12. O=C(O)C1(Cc2nc3ccccc3s2)CCCCC1  11.5%
13. O=C1COc2ccccc2N1Cc1noc(-c2ccccc2)n1  11.5%
14. N#Cc1ccc(NC(=O)Nc2cccn(Cc3ccccc3F)c2=O)cc1  11.4%
15. COc1cc(C)c(CN2CCC(c3cc(=O)[nH]c(C)n3)C2)cc1C (stereo not drawn)  8.61%
16. CC1CCCN(C(=O)c2cc(S(=O)(=O)N3CCCCC3)ccc2Cl)C1 (stereo not drawn)  8.5%
17. Cc1cccnc1NC(=O)C1c2ccccc2C(=O)N(C)C1c1cccs1 (stereo not drawn)  7.71%
18. Cc1ccc(-c2nc(-c3cccc(-c4ccnn4C)c3)no2)cc1  4.68%
19. CCN1CCN(S(=O)(=O)c2ccc3c(c2)CC(C)N3C(=O)C2CC2)CC1 (stereo not drawn)  2.83%
20. O=C(NCc1ccc2c(c1)OCO2)c1nc(-c2cccnc2)no1  2.73%
21. Cc1ccccc1OCC(=O)Nc1c(C)nc2scc(C)n2c1=O  2.51%
22. O=C(CN(c1ccc(Cl)cc1Cl)S(=O)(=O)c1ccccc1)NCc1ccncc1  2.13%
23. O=C([C@H]1CCCO1)N1C[C@H](OCc2cccnc2)[C@H]2COC[C@H]21  2.01%
24. Cc1ccc(NC(=O)CCn2cnc3c2c(=O)n(C)c(=O)n3C)cc1  1.79%
25. O=C(NCCC(=O)N1CCC2(CC1)NCCc1[nH]cnc12)c1ccc(-c2ccccc2)cc1  0.531%
26. CC(=O)N1C[C@H]2C3(CCN(C(=O)c4cc(C)on4)CC3)CC[C@@]2(C(=O)N(C)C)C1  0.149%
27. Cn1c(CCN2CCOCC2)nc2cc(NC(=O)c3ccco3)ccc21  -0.464%
28. COc1ccc(-c2noc(-c3cccc(OCC(=O)NC(C)C)c3)n2)cc1  -1.09%
29. CC(=O)CCC(=O)Nc1ccc(-c2nnc3n2CCCCC3)cc1  -1.55%
30. COCCn1cnc2c(-c3ccccc3)cn(CC(=O)NCc3ccc(F)cc3)c2c1=O  -1.66%
31. COc1cccc(NC(=O)c2nnn(Cc3nc(-c4cccc(C)c4)oc3C)c2N)c1  -2.05%
32. Cc1ccc(C(C)C(=O)N2CCC(c3nc4ccccc4cc3C(N)=O)CC2)cc1 (stereo not drawn)  -3.47%
33. O=c1ccc(-c2nc(-c3cnccn3)no2)cn1Cc1cccc(Br)c1  -4.12%
34. C/C(=C(\NC(=O)c1ccccc1)C(=O)NCc1ccccc1)c1ccc(C)cc1  -4.27%
35. CN(C)C(=O)C1CN(C(=O)c2n[nH]c3c2CCCC3)CC12CCOCC2 (stereo not drawn)  -5.3%
36. COc1ccc(CNC(=O)c2ccccc2-c2ncc(-c3ccccc3)o2)cc1  -5.92%
37. COc1ccc(CNC(=O)c2cccc3cccnc23)cc1  -9.33%
38. O=C(c1nc(-c2cnccn2)no1)N1CCN(c2ccccc2F)CC1  -11.4%
39. Cc1ccc(C(=O)Nc2nccnc2C(=O)NCc2ccc3c(c2)OCO3)cc1  -13.1%
40. COC(=O)c1cc(NC(=O)c2cccnc2)ccc1N1CCOCC1  -17.6%
41. CCCN1CCN(Cc2nc(-c3ccc(N4CCCCCC4)nc3)no2)CC1  -26.8%
42. Cc1nc(Nc2ccc(NC(=O)c3ccco3)cc2)cc(N2CCCCC2)n1  -38.5%
43. Cc1ccc(CNC(=O)c2ccc(-c3cncnc3)nc2)cc1C  -42.8%
44. Cc1ccccc1-c1nc(-c2cn(CC(=O)Nc3ccccc3)cn2)no1  -44.4%
45. Cc1ccc(CNC(=O)CCC(=O)N2Cc3cccn3-c3ccccc32)cc1  -82.9%
46. Cc1ccc(Nc2nc(C(=O)NCCN3CCCCC3C)cc3occc23)cc1Cl (stereo not drawn)  -102%
